Measured values as given in PubChem BioAssay (NCATS).
Results filed as inconclusive are left out. A number with no mark means an inactive call. The source made the active and inactive calls. Calls follow the shape of the dose curve; as a rule, active = well fitted inhibition curve with a large enough effect; inconclusive = small, poorly fitted or top-dose-only effect; inactive = no such curve, though single readings can be large or run the other way.
% is scaled to controls: 0 for no effect and ±100 for the full control effect; potency is read from the fitted curve at half-maximal effect.

What follows are compounds tested on Zika virus NS2B-NS3 protease (linked construct) (assay: Primary screen NINDS Rhodamine qHTS for Zika virus inhibitors (AID 1347160; also: nearly all actives have a fitted effect of over 55% in size)). Details: purified NS2B-NS3 protease, Rhodamine110 substrate fluorescence; series mostly up to 57.1 µM; activity change, negative = inhibition: at the top concentration.
Procedure, shortened: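 Single-chain NS2B-NS3 protease, 25 nM, pH 8.0; compounds preincubated 15 min. Activity: Rhodamine110 release from 1.5 microM substrate over 15 min, room temperature, data fitted to 4-parameter Hill.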
For `Nc1ccc(C(=O)Nc2cccc(-c3nc(N4CCOCC4)c4oc5ncccc5c4n3)c2)cn1`, the “activity change, negative = inhibition” value was -4.87%. `Nc1ccn(C2CO[C@H](CO)O2)c(=O)n1` (stereo partly specified) was tested, and the “activity change, negative = inhibition” value was 16.4%. For `Oc1ccc([C@@H]2Oc3ccc(O)cc3[C@@H]3CCC[C@@H]32)cc1`, the “activity change, negative = inhibition” value was 1.63%. With `Cc1ccccc1C(=O)Nc1ccc(C(=O)N2CCCC(O)c3cc(Cl)ccc32)c(C)c1` (stereo unspecified) the “activity change, negative = inhibition” value was 7.1%. For `CC(C)n1cnc2c(NCCc3ccc(O)cc3)nc(-c3csc4ccccc34)nc21`, the “activity change, negative = inhibition” value was -6.35%. For `CCc1ccc(C(=O)Nc2cc(CN3CCN(C)CC3)cc(C(F)(F)F)c2)cc1C#Cc1cnc2ccnn2c1`, the “activity change, negative = inhibition” value was 337%. `CC1=C(C(=O)Nc2cc3cn[nH]c3cc2F)C(c2ccc(Cl)cc2F)N=C(c2ccnc(Cl)c2)N1` (stereo unspecified) was tested, and the “activity change, negative = inhibition” value was -8.17%. With `Cc1coc2c1C(=O)C(=O)c1c-2ccc2c(C)cccc12` the Potency was 25.1 µM (active). In the case of `CN(C)CC(=O)N1CCC(c2ccc(NC(=O)c3ncc(C#N)[nH]3)c(C3=CCCCC3)c2)CC1`, the “outcome” value is reported as “inactive”. For `C[N+]1(C)[C@@H]2C[C@@H](OC(=O)C(O)(c3cccs3)c3cccs3)C[C@H]1[C@@H]1O[C@@H]12`, the “activity change, negative = inhibition” value was -7.9%. In the case of `N[C@H]1CN(c2c(F)cc3c(=O)c(C(=O)O)cn(C4C[C@@H]4F)c3c2Cl)CC12CC2` (stereo partly specified), the “activity change, negative = inhibition” value is reported as -5.25%. With `O=c1c(O)c(-c2ccc(O)c(O)c2)oc2cc(O)ccc12` the Potency was 22 µM (active). `Cn1cnc2c(F)c(Nc3ccc(Br)cc3F)c(C(=O)NOCCO)cc21` was tested, and the “activity change, negative = inhibition” value was 11.1%. `CCCCOc1ccc(C(=O)Nc2ccc(F)cc2F)cc1` was tested, and the “activity change, negative = inhibition” value was 6.34%. `OCCNC1CCCc2c1[nH]c1ccc(-c3ccccc3)cc21` (stereo unspecified) was tested, and the “activity change, negative = inhibition” value was 412%. For `COc1cc(CCc2cc(NC(=O)c3ccc(N4C[C@@H](C)N[C@@H](C)C4)cc3)n[nH]2)cc(OC)c1`, the “activity change, negative = inhibition” value was 174%.
